PI5P4Ka inh: qHTS for Inhibitors of phosphatidylinositol 5-phosphate 4-kinase (PI5P4K). PI5P4Kalpha enzyme, ADP-Glo luminescence, 60 min; hits give low values. max response, %. 330,000 compounds, 1.2% hits; active = max response of -50% or lower; inconclusive = between -30% and -50%; inactive = -30% or higher; also: value at the top dose of about 77 µM
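Quantitative HTS of the MLSMR library against PI5P4Kalpha with substrate. ATP added last at 5 microM final; room temperature, 60 minutes. Remaining ATP depleted, ADP converted and read as luminescence.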
Tb PFK inh: qHTS Assay to Find Inhibitors of T. brucei phosphofructokinase | ATP-dependent 6-phosphofructokinase (Trypanosoma brucei brucei), O15648 | T. brucei PFK, ADP-Glo luminescence | Potency, µM (highest dose often 57.5 µM), usual class: inhibitors | 330,000 compounds, 0.17% hits; also: nearly all actives have a fitted effect of over 60% in size
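Activity is normalized to no-enzyme wells (full inhibition) and 1.25 nM enzyme wells (no inhibition). Reaction: 0.5 mM F6P, 0.1 mM ATP, 45 min RT, ADP-Glo luminescence; concentration-response curves fitted and classed by quality.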
Tb PGK inh: qHTS Assay to Find Inhibitors of Phosphoglycerate Kinase. Phosphoglycerate kinase, glycosomal (Trypanosoma brucei brucei), P07378. PGK/GAPDH coupled, Kinase-Glo luminescence, 60 min. Potency, µM (highest dose often 57.5 µM), actives largely listed as inhibitors. 380,000 compounds, 0.043% hits. AID 602233, 2012; also: nearly all actives have a fitted effect of over 60% in size
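Recombinant glycosomal PGK reaction used 1,3-bisphosphoglycerate generated in-well by GAPDH (100nM final) in 100mM TEA pH 7.6, 5mM MgCl2, 0.01% Tween-20. After 60 minutes at room temperature, ATP was read by Kinase-Glo Plus luminescence end-point.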
Pin1 inhibitor: qHTS Assay to Find Inhibitors of Pin1. Pin1 FP peptide displacement, HiFluor488, 10 min. 390,000 compounds, 0.009% hits. AID 504891, 2011. Potency, µM (series often up to 115 µM), most hits filed as inhibitors. Peptidyl-prolyl cis-trans isomerase NIMA-interacting 1 (Homo sapiens), Q13526; active = well fitted inhibition curve with a large enough effect in the polarisation, with a control signal flat, not every such curve was filed as active; inconclusive = small, poorly fitted or top-dose-only effect, or effect the other way, or a change in a side signal; inactive = no such curve, though single readings can be large or run the other way; the % refers to the polarisation
Target sequence (Q13526 whole entry, looked up): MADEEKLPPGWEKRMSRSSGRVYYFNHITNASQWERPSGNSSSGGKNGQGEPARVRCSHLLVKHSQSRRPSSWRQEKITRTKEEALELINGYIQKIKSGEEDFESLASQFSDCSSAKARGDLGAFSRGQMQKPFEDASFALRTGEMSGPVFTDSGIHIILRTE
PI4K2A block: qHTS for small molecular inhibitors of PI4K2A; Phosphatidylinositol 4-kinase type 2-alpha (Homo sapiens), Q9BTU6; activity change, negative = inhibition, % at 76.9 µM; purified PI4K2A, ADP-Glo luminescence, 1 h; hits give low values; 420,000 compounds, 0.13% hits; in the data active = activity change below about -50%; inconclusive = mostly about -30% to -49%
Target sequence (Q9BTU6 whole entry, looked up): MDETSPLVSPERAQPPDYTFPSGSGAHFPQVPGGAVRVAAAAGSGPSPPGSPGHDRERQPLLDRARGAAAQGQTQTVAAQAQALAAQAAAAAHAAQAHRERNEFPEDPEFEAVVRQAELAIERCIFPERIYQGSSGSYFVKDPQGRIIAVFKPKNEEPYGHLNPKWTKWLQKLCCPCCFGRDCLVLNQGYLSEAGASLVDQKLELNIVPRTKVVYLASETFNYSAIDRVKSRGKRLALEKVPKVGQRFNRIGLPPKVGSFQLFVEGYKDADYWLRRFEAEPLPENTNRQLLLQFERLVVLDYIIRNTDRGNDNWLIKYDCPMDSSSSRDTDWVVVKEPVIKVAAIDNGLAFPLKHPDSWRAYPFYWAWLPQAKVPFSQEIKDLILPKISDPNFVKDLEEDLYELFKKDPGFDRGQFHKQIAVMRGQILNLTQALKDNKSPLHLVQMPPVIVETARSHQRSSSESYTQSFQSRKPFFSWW
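Compounds are screened against recombinant PI4K2A using PI as substrate and ATP, the latter dispensed at 300 microM. Reactions run one hour at ambient temperature before ADP-Glo detection; full inhibition defined by wells lacking enzyme.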
Hits are given with their value; n = inactive; u = inconclusive; x = no result shown. The full list was thinned out, with hits kept by preference. Unless noted, calls follow the shape of the dose curve; as a rule, active = well fitted curve in the direction sought with a large enough effect; inconclusive = small, poorly fitted or top-dose-only effect, or another doubt; inactive = no such curve, though single readings can be large; an effect the other way counts as inactive or inconclusive.

SMILES | PI5P4Ka inh | Tb PFK inh | Tb PGK inh | Pin1 inhibitor | PI4K2A block
O=C(NC(NNc1ccc([N+](=O)[O-])cc1)(C(F)(F)F)C(F)(F)F)c1ccccc1Cl | x | n | n | u | n
O=C(O)c1ccccc1NS(=O)(=O)c1ccc(NNC(=S)Nc2ccc(OC(F)F)cc2)c([N+](=O)[O-])c1 | -82 | u | n | x | n
CCN(CC)c1ccc(C(=C2C=CC(=[N+](CC)CC)C=C2)c2ccc(S(=O)(=O)O)cc2S(=O)(=O)[O-])cc1 | -57 | x | u | n | -56
O=C(O)Cc1ccc(N=Nc2c(O)c(C(=O)O)cc3ccccc23)cc1 | -73 | n | u | x | n
COc1ccc(NC(=O)c2ccccc2NS(=O)(=O)c2ccc(C)cc2)c([N+](=O)[O-])c1 | n | n | n | n | n
Nc1ccc(-c2cnc[nH]2)cc1[N+](=O)[O-] | n | n | n | n | -50.6
O=C(O)CCN1C(=O)/C(=C/c2ccc(F)cc2F)SC1=S | x | x | x | x | n
CCN1CCN(c2nc(C)nc3c2sc(=S)n3C)CC1 | n | 19µM | n | n | n
O=C(O)CC(C(=O)O)N1C(=O)/C(=C/c2ccc(-c3nc4ccccc4s3)o2)SC1=S (stereo not drawn) | n | u | 25.1µM | u | u
CCCCCCCC/C=C/C(=O)O | x | x | x | x | n
CC(=O)Nc1cccc(/C(C)=N/Nc2ccc(S(=O)(=O)Nc3ccccc3C(=O)O)cc2[N+](=O)[O-])c1 | -72 | x | n | x | n
COc1cc(C=Nn2c(-c3ccc(F)cc3)n[nH]c2=S)ccc1OCc1ccccc1 | x | x | x | x | n
O=C1NC(=S)S/C1=C\c1cc(Cl)ccc1Cl | -62 | x | n | u | n
NCCC(=O)Nc1cccc(-c2nn3c(=O)cc(N4CCNCC4)nc3s2)c1 | x | x | x | n | x
Oc1c(Br)cc(/C=N/Nc2ccc(Cl)nn2)cc1Br | -92.7 | n | n | n | n
COC(=O)C[C@H]1c2cc(F)ccc2S(=O)(=O)N1Cc1ccccc1 | n | x | n | n | -59.8
Cc1cnc(NS(=O)(=O)c2ccc(N)cc2)nc1 | x | x | x | x | n
COc1cc(/C=C2\SC(=S)N(NS(=O)(=O)c3ccc(C)cc3)C2=O)ccc1O | -68 | n | n | u | n
S=c1[nH]nc2ccc3ccccc3n12 | -60.8 | x | x | x | n
COC(=O)C[C@H]1c2cc(F)ccc2S(=O)(=O)N1c1ccccc1 | n | x | n | n | n
Cc1ccc(S(=O)(=O)SC/C=C/CSS(=O)(=O)c2ccc(C)cc2)cc1 | -85 | x | n | n | n
COc1cccc(C(=O)NC(=S)Nc2ccc(Cl)cc2C(=O)O)c1 | -63 | n | n | n | n
COc1cccc(C(=O)NC(=S)Nc2ccc3c4c(cccc24)CC3)c1 | n | n | n | n | n
C[C@@H](c1ncncc1F)C(O)(Cn1cncn1)c1ccc(F)cc1F (stereo partly drawn) | x | x | x | x | n
O=C(O)CCCCCN1C(=O)c2ccc(C(=O)O)cc2C1=O | x | n | n | n | n
SMILES | PI5P4Ka inh | Tb PFK inh | Tb PGK inh | Pin1 inhibitor | PI4K2A block
CCOC(=O)c1ccc2nc(C)c3c(c2c1)OC(C)C3 (stereo not drawn) | n | n | n | n | n
O=C1NC(=S)SC1=Cc1ccccc1C(=O)O | -78 | x | x | x | n
Oc1cccc(-c2nc3ccccc3s2)c1 | n | n | n | n | u
CCOC(=O)c1sc(N2C(=O)C(O)=C(C(=O)c3ccc(C)o3)C2c2ccc(OC)c(OC)c2)nc1C (stereo not drawn) | n | n | n | u | n
C/C=C\C=C\C(=O)N1CC2(CC(c3cccc(NC(=O)CC(c4ccccc4)c4ccccc4)c3)=NO2)C[C@H]1C(N)=O (stereo partly drawn) | -71 | n | n | n | n
Cc1ccc(C(=O)NCC(=O)OCc2nnc(-c3ccc([N+](=O)[O-])cc3)o2)s1 | -61.8 | n | n | u | n
Nc1nnc(CC(=O)N/N=C/c2ccc(-c3cccc(C(=O)O)c3)o2)s1 | -57 | n | n | x | n
O=C(c1sccc1Cl)N1CCC(n2nnc3ncccc32)CC1 | x | x | x | x | n
COc1cc(/C=C2\SC(=O)N(c3ccc(Cl)cc3)C2=O)cc([N+](=O)[O-])c1O | -51 | n | n | x | n
CC(C)(C)OC(=O)NCC(=O)Oc1cc2oc(=O)cc(-c3ccccc3)c2cc1Cl | -72 | n | n | n | n
C/C(=N\NC(=O)c1ccc(Br)cc1)c1cccc(NC(=O)c2cccnc2)c1 | n | n | n | n | n
O=C(O)c1cccc(N/N=C(\N=Nc2ccccc2)c2ccccc2)c1 | n | n | n | u | n
CCNc1ccccc(C(=O)/C=C/c2ccc3c(c2)OCO3)c1=O | -56 | n | n | u | n
O=C(O)Cc1cc(F)c(S(=O)(=O)N2CCN(S(=O)(=O)c3ccc4c(c3)OCCO4)CC2)cc1F | x | x | x | n | x
Nc1ncnc2c1ncn2Cc1c(F)cccc1Cl | x | x | x | x | n
CC(C)C(=O)NC(c1cccs1)c1cc([N+](=O)[O-])c2cccnc2c1O (stereo not drawn) | -84 | n | n | n | n
O=C(CN1CCCCC1)NC(=O)NC1CCCC1 | n | n | n | n | n
COC(=O)C1=C(C)NC(COC(N)=O)=C(C(=O)OC(C)C)C1c1cccc(Cl)c1Cl (stereo not drawn) | x | x | x | x | n
COC(=O)c1ccccc1NC(=O)COc1ccccc1[N+](=O)[O-] | n | n | n | n | n
CCOC(=O)Cc1[nH]nc2c1C(C1C=CCCC1)C(C#N)=C(N)O2 (stereo not drawn) | -51.3 | n | u | n | n
Oc1cc(CNC2CCCCC2)c(O)cc1CNC1CCCCC1 | -52.8 | x | n | u | n
O=c1c2ccccc2[nH]n1[C@@H](Cc1ccccc1)Cn1cc(-c2ccc(-c3ccccc3)cc2)nn1 | x | x | x | x | n
CC(=O)C(Sc1nn(C)c(=S)s1)C(=O)Nc1ccccc1 (stereo not drawn) | -82.6 | n | n | n | n
Cc1[nH]c2c(C)cccc2c1CC(=O)O | n | n | n | n | n
CCOC(=O)C1CCN(C(=O)N2CCOCC2)CC1 | n | n | n | n | -90
O=C1/C(=C\c2ccccn2)SC(=S)N1c1ccc(S(=O)(=O)Nc2nccs2)cc1 | -70.6 | n | n | u | n
COC(=O)CC#N | n | n | n | n | n
Cn1c(=O)c2[nH]c(=S)n(Cc3ccccc3)c2n(C)c1=O | n | x | n | n | n

Screening results as filed in PubChem.
